Compounds with a hit are over-represented: about 3.1% of the library has one in this group of screens.
AF4-AF9 inh: blocks AF4 peptide binding to human AF9; P42568; AlphaScreen, biotin-AF4 peptide binding to FLAG-AF9; inhibition, % at 10 µM; 350,000 compounds, 0.47% hits; AID 651704;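 active = every replicate reaching a set inhibition limit, whatever the replicate mean, cut at about 25% in these data; inconclusive = mean inhibition reaches that limit but some replicates miss it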;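 note: 0% = plate neutral control median and 100% = total signal loss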
RAD54 inh: blocks human RAD54 Holliday junction branch migration | Q92698 | FAM/BHQ fluorescence | inhibition, % at 10.4 µM | 360,000 compounds, 0.14% hits | AID 602329;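 active = mean normalized replicate activity at least 40 and at least half of replicates scoring 40 or more; inconclusive = only one of the two criteria met; inactive = mean below 40 and under half of replicates reaching 40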;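 note: 0% = median of neutral control wells and 100% = median of positive control wells; inhibitors cause a drop in the FAM fluorescence signal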
DENV2 CPE rescue: DENV2-induced cell death inhibition; CPE inhibition, % at 9.99 µM; 350,000 compounds, 1.7% hits; AID 651640; DENV2-infected cells, cytopathic effect rescue, plate reader; in the data active = CPE inhibition above about 20%, passing the limit was not always enough; inconclusive = no clear call, values can overlap the other calls; tested in BHK-21 cells;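 note: 0% = median of neutral control wells and 100% = median of positive control wells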
RAD52 inh: blocks human RAD52 DNA annealing | 360,000 compounds, 0.46% hits | inhibition, % at 18.7 µM | P43351 | recombinant RAD52 DNA annealing, FRET fluorescence;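 active = every replicate showing at least 50% inhibition; inconclusive = mean inhibition at least 50% but not in every replicate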
Target sequence (P43351 whole entry, looked up): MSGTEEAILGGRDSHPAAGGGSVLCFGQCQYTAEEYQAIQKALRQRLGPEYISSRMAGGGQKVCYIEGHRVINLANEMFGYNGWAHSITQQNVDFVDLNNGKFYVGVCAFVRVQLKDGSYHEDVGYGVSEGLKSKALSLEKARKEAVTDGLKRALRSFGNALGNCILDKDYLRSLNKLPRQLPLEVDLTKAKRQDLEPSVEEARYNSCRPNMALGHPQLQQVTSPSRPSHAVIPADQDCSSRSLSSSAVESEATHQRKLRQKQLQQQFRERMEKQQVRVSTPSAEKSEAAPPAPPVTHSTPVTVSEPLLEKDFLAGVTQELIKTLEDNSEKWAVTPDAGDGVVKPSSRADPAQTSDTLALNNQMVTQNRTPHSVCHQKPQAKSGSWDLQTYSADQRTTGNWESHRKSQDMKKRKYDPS
dFosB activator: mouse delta FosB homodimer activation | activation, % at 25 µM | 340,000 compounds, 0.99% hits | purified delta FosB, TAMRA-CDK5 oligo fluorescence polarization; percent of positive-control signal above neutral wells;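 active = mean activation above about 17%, with every replicate also reaching it, limit read from the data, passing the limit was not always enough; inconclusive = only one of the two conditions met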
INS-1E GSIS act: primary screen for activators of insulin secretion dependent on glucose, INS-1E cells, GLuc reporter luminescence; INS-1E GLuc reporter insulin secretion, 2-3 h; activation, % at 16.6 µM; 370,000 compounds, 0.61% hits; AID 743287;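 active = lowest replicate activation of at least 40%, so every replicate reaches that level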;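 note: 0% = median of neutral control wells and 100% = median of IBMX positive control wells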
RAD52 DNA ctr: DNA binding artifact in RAD52 counter-screen. 1,000 compounds, 8% hits. AID 652128. Salmon sperm DNA/acridine orange FP displacement. shares compounds with RAD52 inh. AC50, µM;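 active = fitted half-maximal concentration for signal loss at or below twice the highest dose tested, in every separate run, actives reach about 64 µM in these data; inconclusive = runs disagree, or flat partial signal loss, or poor fit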
Numbers without * were called inactive; i = inactive; ? = inconclusive; nt = no result given; ! = a repeat was not active.

SMILES | AF4-AF9 inh | RAD54 inh | DENV2 CPE rescue | RAD52 inh | dFosB activator | INS-1E GSIS act | RAD52 DNA ctr
CCN1CCN(c2ccc(N=Cc3ccccc3O)cc2)CC1 | 57* | nt | -4 | 99* | -1 | 4 | i
CNS(=O)(=O)c1cccc(C(=O)OCc2csc(-c3ccccc3)n2)c1 | nt | 0 | nt | nt | -15 | 2 | nt
COc1ccc(-c2[nH]ncc2CN2CCCCCCC2)c(OC)c1 | 13 | nt | 0 | 76* | -4 | 4 | i
CN(C)CCCNC(=O)c1ccc(-c2cc3nc(NCc4cccnc4)n(C)c(=O)c3s2)cc1 | -3 | 35 | -1 | 76* | nt | -14 | i
COc1cccc(-c2nc(C(=O)NCCCN3CCOCC3)cc3c2[nH]c2ccccc23)c1 | 2 | 27 | ? | 59* | -1 | 11 | i
CCCS(=O)(=O)Nc1ccc(Nc2c3ccccc3nc3ccccc23)c(OC)c1 | 15 | nt | 1 | 64* | 54* | -13 | ?
COc1ccc(CCNCC(O)COc2ccc(Cl)cc2)cc1OC (stereo not drawn) | 5 | 1 | 7 | -8 | -1 | 3 | nt
CN(C)CCCNC(=O)C[C@H]1C[C@H](C(=O)N2CCOCC2)[C@@]2(CCC3CCCC3)c3[nH]c4cc(-c5ccco5)ccc4c3CCN2C1=O | 41* | 29 | -2 | 52* | -17 | 9 | i
O=C1[C@@H]2Cc3c([nH]c4ccccc34)C(c3ccccc3)N2C(=O)CN1C1CCN(Cc2ccccc2)CC1 (stereo partly drawn) | 10 | 5 | -1 | -13 | 3 | -34 | nt
CCCCCCc1cc2cc(C(=O)Nc3ccc(OC)cc3)c(=O)oc2cc1O | 1 | nt | -1 | -11 | 8 | 16 | nt
CC(=O)c1ccc(Nc2nc(C(N)Cc3ccc(N)cc3)cs2)cc1 (stereo not drawn) | ? | 8 | -2 | 87* | nt | -12 | i
COC(=O)C[C@H]1C[C@@H]2c3cc(NC(=O)Nc4ccccc4)ccc3O[C@@H]2[C@H](CO)O1 | 2 | 5 | 2 | -3 | nt | 13 | nt
O=C1c2ccccc2NC(c2ccc(-c3cccc(F)c3)o2)N1O (stereo not drawn) | 12 | -4 | -3 | -67 | -7 | -3 | nt
c1cc(OCCCN2CCCCC2)ccc1CN1CCCCC1 | -9 | 0 | -5 | 21 | -4 | 3 | i
O=C(Nc1ccc(Cl)cc1)N1C[C@H]2[C@@H](c3ccccc31)[C@@H](CO)N2C(=O)c1ccccn1 | 0 | 15 | 6 | -8 | nt | -14 | nt
O=C(NCCCN1CCCC1)c1ccc2c(c1)N(Cc1ccccc1)CCS2 | 13 | -8 | 4 | 29 | -7 | 11 | nt
C/C(=N\NC(=O)Nc1ccccc1)c1ccccc1 | 2 | -6 | -3 | 100* | -9 | 4 | i
Nc1ccc(C(=O)C(=O)c2ccc(N)cc2)cc1 | 4 | 6 | -6 | -13 | -2 | -6 | nt
COc1ccc(C(=O)NCCN(C)C)c2nc3ccccc3cc12 | 7 | nt | -5 | 91* | -35 | -11 | 25µM*
COc1cc(CNC(C)c2ccccc2)cc(Br)c1OCc1ccc(F)cc1 (stereo not drawn) | 0 | -5 | -10 | 54* | -18 | -22 | i
C[C@@H]1NC(=O)[C@H](CCCN=C(N)N)NC(=O)c2cc([N+](=O)[O-])cc(I)c2NCCC[C@@H](C(N)=O)NC1=O | -8 | 17 | -2 | 86* | 8 | 12 | i
CCCN1C(=O)/C(=C/c2ccc(C)s2)SC1=Nc1ccc(OC)cc1 | nt | -16 | nt | nt | -7 | 3 | nt
C[C@H](CO)N1C[C@H](C)[C@@H](CN(C)Cc2ccc3c(c2)OCO3)OCCCC[C@H](C)Oc2ccc(NC(=O)c3ccncc3)cc2C1=O | -2 | 0 | -14 | 5 | nt | 16 | nt
CCN1CCN(CCCNC(=O)C2CCN(c3nnc(-n4c(C)ccc4C)s3)CC2)CC1 | 12 | -2 | -3 | 73* | 4 | 2 | i
Cn1c(N=Nc2ccc(N3CCOCC3)cc2)[n+](C)c2ccccc21 | 58* | 92* | 2 | 103* | 40* | 4 | 11µM*
SMILES | AF4-AF9 inh | RAD54 inh | DENV2 CPE rescue | RAD52 inh | dFosB activator | INS-1E GSIS act | RAD52 DNA ctr
CCC(C)(C)c1ccc(OCCCC[n+]2cccc(C)c2C)c(C(C)(C)CC)c1 | 22 | 36 | -17 | 66* | 13 | nt | i
Cc1ccccc1NC(=S)NC1CCCC1 | 3 | 4 | 0 | -15 | -1 | -4 | nt
CN1c2ccc(Br)cc2[C@H]2[C@H](CCN2C(=O)C2CCCCC2)[C@@H]1CO | -1 | -5 | -2 | -8 | nt | -7 | nt
C[C@H]1CN([C@@H](C)CO)C(=O)c2ccccc2-c2ccccc2CO[C@H]1CN(C)Cc1ccc2c(c1)OCO2 | 5 | 1 | ? | 6 | nt | -18 | nt
COc1cc2c3c(cccc3c1)C(=O)N(CCN1CCCC1)C2=O | -1 | 106* | 3 | 71* | nt | nt | 31µM*
O=c1c2ccccc2[nH]c(=S)n1Cc1cccnc1 | -1 | 10 | -6 | 2 | 1 | 5 | nt
Cc1ccc(S(=O)(=O)N(C)C[C@H]2Oc3ccc(NC(=O)Cn4cnnn4)cc3CC(=O)N([C@H](C)CO)C[C@@H]2C)cc1 | -1 | -3 | 2 | -2 | nt | 6 | nt
CN(CCCCCCCCCCN(C)C(=O)Oc1cccc([N+](C)(C)C)c1)C(=O)Oc1cccc([N+](C)(C)C)c1 | 16 | -5 | -3 | 52* | -7 | -12 | i
O=C(Nc1cc(Cl)ccc1O)c1cc2n(n1)C(C(F)(F)F)CC(c1ccc3c(c1)OCO3)N2 (stereo not drawn) | nt | -6 | nt | nt | 6 | nt | nt
COc1ccc(NC(=O)Nc2ccc3c(c2)C(=O)N([C@H](C)CO)C[C@@H](C)[C@@H](CN(C)Cc2ccc4c(c2)OCO4)OCCCC[C@H](C)O3)cc1 | 11 | -4 | -14 | 59*! | nt | -19 | i
CN(C)CCCn1c(=S)[nH]c2sc3c(c2c1=O)CCCC3 | 9 | 11 | 5 | 97* | 1 | -3 | i
CC(C)NC(=O)Nc1ccc2c(c1)C(=O)N([C@@H](C)CO)C[C@@H](C)[C@@H](CN(C)Cc1ccc(Oc3ccccc3)cc1)O2 | 1 | -2 | 0 | 11 | nt | -26 | nt
COc1ccc2c3c(n(C)c2c1)[C@H](CO)NCC31CN(C(=O)Nc2ccc(F)cc2F)C1 | 16 | nt | 20 | 35 | nt | 9 | nt
Cc1cccc(S(=O)(=O)N2C[C@H]3[C@@H](c4ccccc42)[C@@H](CO)N3C(=O)C2CC2)c1 | -1 | 9 | -7 | 9 | nt | 3 | nt
O=C(C[C@H]1CC[C@H]2[C@@H](COC[C@H](O)CN2C(=O)c2ccc(F)cc2)O1)N1CCOCC1 | -2 | -6 | -3 | -132 | nt | 16 | nt
COc1ccccc1-c1ccc2c(c1)O[C@H](CN(C)C(=O)Nc1cccc(F)c1)[C@H](C)CN([C@H](C)CO)S2(=O)=O | 2 | 9 | -2 | 11 | nt | -33 | nt
Nc1nc(N)c2cc(Sc3ccc(Cl)cc3)ccc2n1 | 1 | 14 | -4 | 85* | nt | 187* | i
CCCCCCCCCCCCCCCC[n+]1ccccc1 | -3 | 55* | ? | 93* | -148 | 497* | ?
